In PubChem BioAssay (NCATS) one finds outcome data, which are given here for three compounds.

Records with an inconclusive call do not appear. Activity calls are given as the source filed them. The call rests on the fitted dose curve; in most records, active means well fitted curve in the direction sought with a large enough effect; inconclusive means small, poorly fitted or top-dose-only effect, or another doubt; inactive means no such curve, though single readings can be large; an effect the other way counts as inactive or inconclusive.

One test concerns the target Luciferin 4-monooxygenase (Photinus pyralis) (UniProt P08659). Put plainly: Primary firefly luciferase (FLuc) qHTS assay for identification of artifact compounds. (AID 1845220). Further: nearly all actives have a fitted effect of over 60% in size. The note with it: purified firefly luciferase, luminescence, 5 min; series mostly up to 54.1 µM. In outline: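 Enzymatic FLuc inhibition assay: compounds pre-exposed to luciferin/ATP (10 uM each) for 15 min, then purified P. pyralis enzyme at 10 nM added. Read-out: luminescence at 5 min.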
For orientation: Quantitative high-throughput screening tests each substance at several concentrations.
Consider `CO[C@H]1C[C@@H]2CC[C@@H](C)[C@@](O)(O2)C(=O)C(=O)N2CCCC[C@H]2C(=O)O[C@H]([C@H](C)C[C@@H]2CC[C@@H](OC(=O)C(C)(CO)CO)[C@H](OC)C2)CC(=O)[C@H](C)/C=C(\C)[C@@H](O)[C@@H](OC)C(=O)[C@H](C)C[C@H](C)/C=C/C=C/C=C/1C`, for which the compound was classed as inactive.
As to `O=C(O)Cc1cc(I)c(Oc2ccc(O)c(I)c2)c(I)c1`, the call was inactive.
`CC(C)(C)c1ccc(CN2CCN(C(c3ccccc3)c3ccc(Cl)cc3)CC2)cc1` (stereo unspecified): the call was inactive.

Test system in the next test: not listed separately
Put plainly: Primary fluorescence-based thiol-reactive (MSTI) qHTS assay for identification of artifact compounds. (AID 1845221).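 Further: thiol-reactive compounds lower the probe fluorescence signal; nearly all actives have a fitted effect of over 65% in size.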 The note with it: MSTI thiol-reactivity probe, 1 h; series mostly up to 53.8 µM. In short, it runs like this:
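In PBS pH 7.4 with 2% DMSO, each compound met 4 uM MSTI for one hour at ambient temperature, shielded from light, before fluorescence detection.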
As for `CO[C@H]1C[C@@H]2CC[C@@H](C)[C@@](O)(O2)C(=O)C(=O)N2CCCC[C@H]2C(=O)O[C@H]([C@H](C)C[C@@H]2CC[C@@H](OC(=O)C(C)(CO)CO)[C@H](OC)C2)CC(=O)[C@H](C)/C=C(\C)[C@@H](O)[C@@H](OC)C(=O)[C@H](C)C[C@H](C)/C=C/C=C/C=C/1C`, the result was inactive.
On the same count and under the same terms, the value for `O=C(O)Cc1cc(I)c(Oc2ccc(O)c(I)c2)c(I)c1` was “inactive”; that for `CC(C)(C)c1ccc(CN2CCN(C(c3ccccc3)c3ccc(Cl)cc3)CC2)cc1` (stereo unspecified) was “inactive”.
